Test results as given in the supplement of paper PMC13380429.

System: Vero E6 infected with SARS-CoV-2
Experiment: inhibition of SARS-CoV-2 cytopathic effect; higher = more antiviral protection, active = above 15
Conditions: 48 h

Measured: inhibition of SARS-CoV-2 cytopathic effect

Nc1cccc2c1C(=O)N(C1CCC(=O)NC1=O)C2=O (stereo not given) [pomalidomide]
inactive: 1 nM 1.4% | 8.33 nM -0.68% | 100 nM 2.15% | 833.33 nM 0.83% | 10000 nM 2.41%

CSc1ccc(OCc2ncc([N+](=O)[O-])n2C)cc1 [fexinidazole]
inactive: 1 nM -1.82% | 8.33 nM -1.7% | 100 nM -1.88% | 833.33 nM -3.53% | 10000 nM -0.36%

CC(NC(=O)c1ccccc1/N=C/c1c(O)ccc2ccccc12)c1ccccc1 (stereo not given) [sirtinol]
inactive: 1 nM 3.41% | 8.33 nM -0.75% | 100 nM -3.54% | 833.33 nM -2.85% | 10000 nM 0.96%

COc1ccc(CN(C(=O)[C@@H](N)Cc2c(C)cc(C(N)=O)cc2C)[C@@H](C)c2ncc(-c3ccccc3)[nH]2)cc1C(=O)O [eluxadoline]
inactive: 1 nM 2.78% | 8.33 nM 1.84% | 100 nM 0.96% | 833.33 nM 1.03% | 10000 nM 1.03%

OC[C@H]1O[C@@H](n2cnc3c(N[C@H]4CCC[C@@H]4O)ncnc32)[C@H](O)[C@@H]1O
inactive: 1 nM 4.79% | 8.33 nM 4.09% | 100 nM 3.63% | 833.33 nM -0.63% | 10000 nM 0.91%

C#CCN(C)Cc1ccccc1 [pargyline]
inactive: 1 nM 0% | 8.33 nM 0.65% | 100 nM -1.02% | 833.33 nM -1.01% | 10000 nM 2.9%

COc1ccc2[nH]c([S+]([O-])Cc3ncc(C)c(OC)c3C)nc2c1 (stereo not given) [omeprazole]
inactive: 1 nM 0.48% | 8.33 nM 2.24% | 100 nM 1.08% | 833.33 nM 3.07% | 10000 nM 1.79%
